Among the data in PubChem BioAssay are composite z-score and z-score values, retold here.

Structures are written as SMILES. Activity calls are given as the source filed them. Unless noted, no rule for the calls is given here.

The nature of assay [1]: compounds binding Alexa647 anti-His antibody – biochemical, small-molecule microarray, 635 nm fluorescence, artefact control for SMM control protein annotation, primary screen (AID 1128).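 Also: score merges feature fluorescence with signal-to-noise for each printed compound spot.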 Particulars: higher = more signal.
Assay [2] deals with Human papillomavirus type 1a E7 protein (residues 1-88). The experiment in a line: HPV1a E7 small-molecule binders, primary screen, biochemical, small-molecule microarray, residues 1-88, 635 nm (AID 1129). The following applies: small-molecule microarray binding, fluorescence 635 nm; higher = more signal.
In assay [3] the target is Focal adhesion kinase 1 (Homo sapiens) (UniProt Q05397). The assay is described as follows: PTK2 protein binding on printed compound slides – biochemical, small-molecule microarray, 635/667 nm fluorescence, BSA, DTT, primary screen (AID 1130).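 Also: composite of spot emission at 667 nm and signal to noise over triplicate slides.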 The following applies: 635 nm fluorescence, higher = more signal.
For assay [4], the system named is Fibrinogen (Alexa647-labelled). The assay is described as follows: Alexa647-fibrinogen binding to printed small molecules – biochemical, small-molecule microarray, 635/667 nm fluorescence, artefact control for SMM control-protein annotation, profiling panel (AID 1131).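 Also: z-score merges 667 nm fluorescence with per-spot signal-to-noise over triplicate slides.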 The following applies: fibrinogen-A647 binding fluorescence, higher = more signal.
Assay [5] concerns the target Follistatin (Homo sapiens) (UniProt P19883). The assay is described as follows: FST protein binding to printed compounds – biochemical, small-molecule microarray, 635/667 nm fluorescence, primary screen (AID 1132). Particulars: 635 nm fluorescence, higher = more signal.
The target in assay [6] is Fibroblast growth factor 2 (Homo sapiens) (UniProt P09038). The assay is described as follows: basic fibroblast growth factor binding to printed compounds – biochemical, small-molecule microarray, 635/667 nm fluorescence, primary screen (AID 1133). The following applies: FGF2, fluorescence 635/667, higher = more signal.
Assay [7] in a line: JC-1 mitochondrial potential readout, lung cancer cells – cell-based, A549, JC-1 fluorescence, basal, 24 h, 100 nL, profiling panel (AID 1138).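 Also: A549 lung adenocarcinoma cells under basal conditions with no added stimulus; test concentration not given here.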 Particulars: higher = more signal.
Assay [8] concerns Lefty1. The experiment in a line: Lefty1 protein binding to printed compounds – biochemical, small-molecule microarray, 635/667 nm fluorescence, primary screen (AID 1139). Particulars: fluorescence 635/667, higher = more signal.
Assay [9] has as its system wheat germ agglutinin (Triticum aestivum), Alexa647-labelled. The experiment in a line: Alexa647-WGA lectin binding to printed small molecules – biochemical, small-molecule microarray, 635/667 nm fluorescence, artefact control for SMM control-protein annotation, profiling panel (AID 1140).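 Also: score merges 667 nm feature emission with signal to noise over triplicate slides.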 The following applies: WGA-A647 binding, 635 nm fluorescence, higher = more signal.

Assay [10] has as its target Luciferin 4-monooxygenase (Photinus pyralis) (UniProt P08659). The experiment in a line: inhibition of purified Photinus pyralis luciferase – biochemical, luminescence, purified enzyme, 2006 set, primary screen (AID 1141).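 Also: cell-free assay with purified firefly luciferase at 100 ng per well in PBS; test concentration not given here.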 The following applies: purified firefly luciferase, SteadyGlo luminescence, 30 min; higher = more signal, called active from +8 up or from −8 down.
Assay [11] relates to Wnt5a (protein binding on small-molecule microarray). The experiment in a line: small molecules binding Wnt5a protein – biophysical, small-molecule microarray, 635/667 nm fluorescence, primary screen (AID 1142).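 Also: fluorescence read at 667 nm with signal to noise per printed feature.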 The following applies: 635 nm fluorescence, higher = more signal.
Assay [12] is described as follows: ATP-based viability of Huh7 replicon cells – cell-based, CellTiter-Glo luminescence, basal, 48 h, cytotoxicity control for HCV replication inhibitor project, primary screen (AID 1143).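 Also: Huh7 hepatoma cells carrying a hepatitis C replication reporter with no stimulus; test concentration not given here.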 Particulars: higher = more signal, called active from +8 up or from −8 down. (Replicon systems follow genome replication, usually without infectious particles.)
Assay [13] is described as follows: Pseudomonas biofilm growth suppression – PAO1 strain, BacTiter-Glo luminescence, LB-PBS, primary screen (AID 1144). The following applies: P. aeruginosa PAO1 biofilm, 12 h, higher = more signal.
Assay [14] in a line: basal CRE-LacZ reporter activity in PC12 – cell-based, unstimulated, primary screen (AID 1145). Particulars: no forskolin, luminescence, 4.5 h, higher = more signal, called active from +8 up or from −8 down.
A short description of assay [15]: forskolin-driven CRE-LacZ activity in PC12 – cell-based, CRE-LacZ reporter, forskolin-stimulated, primary screen (AID 1146).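 Also: PC12 cells with 6xCRE LacZ reporter stimulated by forskolin 10 µM; beta-galactosidase reporter signal reflecting CREB driven transcription.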 Particulars: luminescence, 4.5 h, higher = more signal, called active from +8 up or from −8 down.
Assay [16] addresses Streptavidin (Streptomyces avidinii) (UniProt P22629). The experiment in a line: compounds binding control protein streptavidin – biophysical, small-molecule microarray, 635/667 nm fluorescence, artefact control for SMM compound annotation, primary screen (AID 1147).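 Also: signal reflects streptavidin binding to arrayed compounds as a control protein.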 Particulars: higher = more signal.
The nature of assay [17]: probe aInhba binding on compound microarray – biochemical, small-molecule microarray, 635/667 nm fluorescence, primary screen (AID 1148).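 Also: score merges 667nm spot fluorescence with signal-to-noise for antibody binding to printed compounds.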 The following applies: higher = more signal.
The target in assay [18] is Torsin-1A (Homo sapiens) (UniProt O14656). The assay is described as follows: TOR1A wild-type binding on microarray – cell lysate, small-molecule microarray, lysate, 635/667 nm, primary screen (AID 1149). Particulars: COS7 hTOR1A-WT lysate, 635 nm fluorescence, higher = more signal.
Assay [19] shares this target. The assay is described as follows: torsin A mutant lysate binding on microarrays – cell lysate, small-molecule microarray, COS7 lysate, 635/667 nm fluorescence, primary screen (AID 1150).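 Also: score pools 667 nm emission and signal to noise measuring lysate protein binding.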 The following applies: COS7 hTOR1A mutant lysate, 635 nm fluorescence, higher = more signal.
For assay [20], the system named is Sonic hedgehog protein (Shh). The experiment in a line: Sonic hedgehog microarray binding compounds – biochemical, small-molecule microarray, 635/667 nm fluorescence, primary screen (AID 1151).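 Also: Shh protein binding to compounds spotted on small-molecule microarray slides; score combines spot fluorescence intensity with signal-to-noise across triplicate slides.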 Particulars: 635 nm fluorescence, higher = more signal.

Focal adhesion kinase 1 (Homo sapiens), sequence (Q05397 whole entry, looked up): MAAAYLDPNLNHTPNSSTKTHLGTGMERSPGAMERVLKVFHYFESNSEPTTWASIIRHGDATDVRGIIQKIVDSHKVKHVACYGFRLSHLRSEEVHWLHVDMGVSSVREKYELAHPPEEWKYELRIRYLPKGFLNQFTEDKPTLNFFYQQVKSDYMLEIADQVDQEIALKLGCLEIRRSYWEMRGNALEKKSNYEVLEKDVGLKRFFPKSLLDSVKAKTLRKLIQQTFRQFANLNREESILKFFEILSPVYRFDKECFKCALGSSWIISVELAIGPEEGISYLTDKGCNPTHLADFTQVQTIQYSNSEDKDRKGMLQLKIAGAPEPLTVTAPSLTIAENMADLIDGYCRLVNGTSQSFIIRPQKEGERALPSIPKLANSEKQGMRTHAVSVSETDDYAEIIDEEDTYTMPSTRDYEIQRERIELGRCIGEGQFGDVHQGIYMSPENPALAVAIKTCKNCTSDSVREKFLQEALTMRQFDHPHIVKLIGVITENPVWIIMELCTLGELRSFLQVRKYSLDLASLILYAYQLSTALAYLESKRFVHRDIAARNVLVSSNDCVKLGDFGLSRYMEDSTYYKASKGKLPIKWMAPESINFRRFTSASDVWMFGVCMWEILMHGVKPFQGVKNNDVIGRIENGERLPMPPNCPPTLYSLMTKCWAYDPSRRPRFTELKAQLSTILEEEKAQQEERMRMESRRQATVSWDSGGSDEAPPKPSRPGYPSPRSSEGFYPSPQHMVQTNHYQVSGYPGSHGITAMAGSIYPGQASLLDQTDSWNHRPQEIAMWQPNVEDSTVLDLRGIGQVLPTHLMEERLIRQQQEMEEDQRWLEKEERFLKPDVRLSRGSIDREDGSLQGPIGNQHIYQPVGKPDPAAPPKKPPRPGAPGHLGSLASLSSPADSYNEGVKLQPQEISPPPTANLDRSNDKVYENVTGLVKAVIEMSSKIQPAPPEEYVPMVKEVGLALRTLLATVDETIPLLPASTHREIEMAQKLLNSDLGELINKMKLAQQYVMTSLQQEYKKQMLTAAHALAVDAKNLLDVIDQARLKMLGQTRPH
Torsin-1A (Homo sapiens), sequence (O14656 whole entry, looked up): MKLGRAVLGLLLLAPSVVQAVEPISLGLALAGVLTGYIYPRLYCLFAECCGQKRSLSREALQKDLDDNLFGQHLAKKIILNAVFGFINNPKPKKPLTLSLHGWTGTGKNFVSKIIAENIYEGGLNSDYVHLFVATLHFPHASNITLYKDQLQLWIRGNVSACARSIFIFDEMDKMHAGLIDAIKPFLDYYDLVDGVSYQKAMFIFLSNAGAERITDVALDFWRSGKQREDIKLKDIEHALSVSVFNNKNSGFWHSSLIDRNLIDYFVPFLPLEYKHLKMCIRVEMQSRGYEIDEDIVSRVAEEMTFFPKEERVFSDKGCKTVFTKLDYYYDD
Streptavidin (Streptomyces avidinii), sequence (P22629 whole entry, looked up): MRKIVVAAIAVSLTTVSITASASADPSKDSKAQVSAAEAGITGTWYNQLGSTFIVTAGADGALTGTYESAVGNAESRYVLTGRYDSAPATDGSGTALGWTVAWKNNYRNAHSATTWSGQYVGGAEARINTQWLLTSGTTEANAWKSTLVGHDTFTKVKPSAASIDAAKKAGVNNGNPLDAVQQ
Luciferin 4-monooxygenase (Photinus pyralis), sequence (P08659 whole entry, looked up): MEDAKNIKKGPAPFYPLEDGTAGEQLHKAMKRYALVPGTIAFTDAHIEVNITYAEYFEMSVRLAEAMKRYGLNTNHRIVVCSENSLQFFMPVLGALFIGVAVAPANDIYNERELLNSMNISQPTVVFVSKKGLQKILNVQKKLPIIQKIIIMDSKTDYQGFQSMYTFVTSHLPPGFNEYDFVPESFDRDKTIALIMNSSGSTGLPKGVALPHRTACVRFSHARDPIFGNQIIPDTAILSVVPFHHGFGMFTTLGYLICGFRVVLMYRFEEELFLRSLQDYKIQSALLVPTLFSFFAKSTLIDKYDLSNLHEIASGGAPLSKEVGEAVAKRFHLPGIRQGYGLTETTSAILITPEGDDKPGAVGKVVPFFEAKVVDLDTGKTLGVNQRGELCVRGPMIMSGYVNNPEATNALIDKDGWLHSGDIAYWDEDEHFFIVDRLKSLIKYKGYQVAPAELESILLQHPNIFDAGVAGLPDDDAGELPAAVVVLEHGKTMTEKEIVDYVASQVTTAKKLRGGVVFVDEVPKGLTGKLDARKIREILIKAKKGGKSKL
Follistatin (Homo sapiens), sequence (P19883 whole entry, looked up): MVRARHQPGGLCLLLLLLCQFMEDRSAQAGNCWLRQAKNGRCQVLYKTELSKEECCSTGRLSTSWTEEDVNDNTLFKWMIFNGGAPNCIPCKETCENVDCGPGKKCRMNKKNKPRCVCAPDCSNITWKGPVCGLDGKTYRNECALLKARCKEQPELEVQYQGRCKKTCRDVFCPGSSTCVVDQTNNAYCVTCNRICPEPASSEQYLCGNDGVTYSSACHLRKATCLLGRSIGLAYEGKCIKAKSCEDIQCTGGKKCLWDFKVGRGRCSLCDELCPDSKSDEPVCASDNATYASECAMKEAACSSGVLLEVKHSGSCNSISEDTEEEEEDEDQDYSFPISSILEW
Fibroblast growth factor 2 (Homo sapiens), sequence (P09038 whole entry, looked up): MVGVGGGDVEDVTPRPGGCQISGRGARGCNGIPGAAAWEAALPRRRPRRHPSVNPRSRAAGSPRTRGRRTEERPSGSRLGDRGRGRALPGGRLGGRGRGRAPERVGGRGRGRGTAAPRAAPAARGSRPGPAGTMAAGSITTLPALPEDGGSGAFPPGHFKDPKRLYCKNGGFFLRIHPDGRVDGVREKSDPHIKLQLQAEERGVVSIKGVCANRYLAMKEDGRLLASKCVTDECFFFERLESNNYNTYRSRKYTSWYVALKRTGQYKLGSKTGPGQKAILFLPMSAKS

In the case of `COCCOC(=O)N1C(=O)[C@@]2(c3cc(C#CCCO)ccc31)[C@H](c1ccccc1OCCO)N1[C@H](c3ccccc3)[C@H](c3ccccc3)OC(=O)[C@H]1[C@@H]2C(=O)Nc1nc2ccccc2s1`, the composite z-score in assay [1] is 2.09; in assay [2] it was 1.2; in assay [3], 0.771; in assay [4], 0.733; in [5], 1.07; in assay [6], 0.957. For the same compound, the composite z-score in assay [8] is 0.932; in assay [9], 1.24; in assay [11], 0.138; in assay [16], 0.284; in [17] it was 0.107; in assay [18] it was 0.691. The composite z-score turned out to be 0.568 in assay [19] and 1.66 in [20]. Further, the z-score in [7] is -2.27; in [10], -0.499 (inactive); in assay [12] it was -0.99 (inactive); in [13], 0.564 (inactive); in [14], -0.467 (inactive); in assay [15], 0.428 (inactive).
Turning to `COCCOC(=O)N1C(=O)[C@@]2(c3cc(C#CC4=CCCCC4)ccc31)[C@H](C(N)=O)[C@H]1C(=O)O[C@H](c3ccccc3)[C@H](c3ccccc3)N1[C@@H]2c1ccccc1OCCO`, the composite z-score in [1] turned out to be 1.34; in assay [2] it was 1.21; in assay [3], 0.143; in [4], 0.939; in assay [5], 1.31; in assay [6] it was 1.42. Also, the composite z-score came out at 0.943 in assay [8]; 1.05 in [9]; 0.183 in assay [11]; 0.483 in [16]; 0.147 in [17]; 0.38 in assay [18]. Besides, the composite z-score in assay [19] came to 1.41; in assay [20], 1.08. Also, the z-score in [7] was -1.89; in [10], -0.591 (inactive); in assay [12], -6.52 (inactive); in assay [13], -0.413 (inactive); in [14] it was -0.333 (inactive); in [15], -0.855 (inactive).
Consider `CO[C@]12C=C(Br)[C@@H](C[C@@H]1c1cccc(C)c1)[C@@]1(CO1)C2=O`, for which the composite z-score in assay [1] was 0.177; in assay [2], -0.322; in [3] it was -0.129; in assay [4], -0.407; in assay [5], 0.415; in [6] it was 0.391. In addition, the composite z-score was 0.802 in assay [8]; -0.0489 in assay [9]; -0.161 in assay [11]; -0.433 in assay [16]; -0.154 in assay [17]; -0.436 in assay [18]. The results for the composite z-score in assay [19] and in [20] were -0.407 and 0.841, respectively. Also, the z-score in [7] is -0.645; in assay [10], 1.02 (inactive); in assay [12] it was -0.795 (inactive); in assay [13] it was -0.863 (inactive); in [14], 0.223 (inactive); in [15] it was 5.27 (inactive).
In the case of `Cc1ccc(S[C@]2(C(=O)O)CC(=O)N(Cc3cc(C(F)(F)F)cc(C(F)(F)F)c3)[C@@H]2c2ccc(CO)cc2)cc1`, the composite z-score in assay [1] was -1.45; in assay [2], -0.889; in assay [3], -0.194; in assay [4], -0.84; in assay [5], -1.22; in assay [6] it was -0.897. Besides, the composite z-score is -1.66 in assay [8]; -1.31 in assay [9]; -0.256 in assay [11]; -0.882 in assay [16]; -0.128 in assay [17]; -0.272 in assay [18]. The composite z-score was -0.62 in assay [19] and -1.26 in assay [20]. Moreover, the z-score in assay [7] was -0.389; in assay [10], -0.0278 (inactive); in [12], 0.0756 (inactive); in assay [13], -0.00769 (inactive); in assay [14], 0.621 (inactive); in assay [15], 0.573 (inactive).
Regarding `COCCCNC(=O)[C@@]1(Cc2ccccc2CN=[N+]=[N-])N=C(c2ccc(OCCCO)cc2)O[C@H]1c1ccccc1`, the composite z-score amounted to 1.75 in assay [1]; 1.23 in assay [2]; 0.895 in [3]; 0.991 in [4]; 1.25 in assay [5]; 0.14 in assay [6]. The composite z-score in assay [8] turned out to be 0.365; in [9], 0.73; in assay [11], 0.919; in assay [16], 0.284; in assay [17], 0.0872; in assay [18], 0.821. In addition, the figures for the composite z-score in [19] and in assay [20] were 1.26 and -0.715, respectively. Moreover, the z-score in [7] was -0.0671; in assay [10], 0.094 (inactive); in [12], -4.74 (inactive); in assay [13] it was -0.688 (inactive); in [14] it was 0.391 (inactive); in assay [15] it was 0.145 (inactive).
